From PubChem
Pf Dd2 growth: Plasmodium falciparum Dd2 growth inhibition; P. falciparum Dd2 growth, SYBR Green, 72 h; Potency, µM (highest dose often 28.9 µM), actives largely listed as inhibitors; 4.3% of 120,000 active; active = well fitted inhibition curve with a large enough effect; also: nearly all actives have a fitted effect of over 65% in size
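Readout: SYBR Green fluorescence, 485 nm excitation, 535 nm emission, after ~16 h lysis at 37C. Before that, Dd2-infected red cells (2.5% hematocrit) grew 72 h with compound, 29 uM top final concentration.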
Large screens that a line does not name were inactive. The entries come from a sample that favours hits as a whole.

CC/C=C\CCc1c(-c2ccccc2)ncn1CCN1CCN(C)CC1	Pf Dd2 growth 4.5µM
Cc1noc(-c2cn(C3CCN(C(=O)c4ccccc4Cl)C3)nn2)n1 (centres undefined)	none
COc1ccc(C(=O)N2CCOC(CCCC(C)C)C2)o1 (centres undefined)	none
CC(=O)N1CCc2nc(C(C)C)nc(-c3ccc(O)cc3)c2CC1	none
CS(=O)(=O)N1CCC(c2nccn2Cc2ccncc2)CC1	none
CC(C)CCN(C)C1CCCc2ccccc21 (centres undefined)	none
c1cc(CN2CCC(Oc3nccnc3N3CCOCC3)C2)ccn1 (centres undefined)	none
Brc1ccc2nc(-c3ccccc3)c(Nc3ccc4c(c3)OCO4)n2c1	none
CC(=O)N1CCC(NC(=O)c2nc(-c3ccccc3)cc3[nH]ccc23)CC1	none
c1cncc(-c2ccnc(NCCc3csc(-c4ccncc4)n3)n2)c1	none
COc1cc2c(cc1OC)C(COc1ccccc1OC)N(C(=O)c1ccc(S(=O)(=O)N3CCCC3)cc1)CC2 (centres undefined)	Pf Dd2 growth 11µM
COCCNc1nc2cc(C(=O)N[C@@H]3CC[C@@H](N)C3)ccc2n1C	none
O=C(NC1CC(c2nnc(CO)n2C2CC2)C1)c1n[nH]c2c1COCC2 (centres undefined)	none
COCC(=O)N1CC[C@]2(O)CCN(C(=O)c3ccn(C)c3C)C[C@@H]2C1	none
COCCN1C(=O)CCC2(C(=O)NCCCN3CCCC3)CCCC=C12 (centres undefined)	none
COc1ccc(CNS(=O)(=O)c2cc3c(cc2Cl)NC(=O)CO3)cc1	none
CC(C)Cc1nc2nccc(-c3ccccc3)n2n1	none
COc1ccc(C2C=C(c3ccc(F)cc3)Nc3nc(-c4ccc(Cl)cc4)nn32)cc1 (centres undefined)	Pf Dd2 growth 1.1µM
Cc1cccc(C)c1Nc1c(-c2ccc(N3CCOCC3)cc2)nc2ncccn12	none
OC1(CN2CCCCC2)CCN(Cc2ccc(F)c(Cl)c2)C1 (centres undefined)	Pf Dd2 growth 8.9µM
O=C1Nc2ccccc2OCC12CCN(Cc1cccc3ccccc13)CC2	none
Cc1cccc(CN2CCNc3cc(Nc4cccnc4)ncc3C2)c1	Pf Dd2 growth 5.6µM
O=C1CCN(S(=O)(=O)c2ccccc2)CCCN(C(=O)C2CC2)CCN1	none
O=C(CC1CCCCC1)NC1CCN(C(=O)N2CC3CC(C2)[C@H]2CCCC(=O)N2C3)CC1 (some centres undefined)	none
COc1ccc(Cl)cc1Nc1ncnc2c1c(-c1ccccc1)cn2-c1ccccc1	none
Cc1ccc(CN2CCc3nc(N(C)Cc4cccnc4)[nH]c(=O)c3CC2)s1	none
CCn1ccc2cc(S(=O)(=O)N3CCC(C(=O)NCCc4ccc(SC)cc4)CC3)ccc21	Pf Dd2 growth 8.91µM
COc1cccc(N2CC(C(=O)N3CCC(C(=O)NCC4CC4)C3)NC2=O)c1 (centres undefined)	none
COCCN1CCNc2cc(Nc3cccc(OC)c3)ncc2C1	none
CCOC(=O)c1[nH]c(C)c(CCC(=O)N2CCN(c3cccc(OC)c3)CC2)c1C	Pf Dd2 growth 3.98µM
COc1cccc(C(=O)N2CC[C@H]3COC(=O)N3c3cc(F)ccc3C2)c1	none
Cc1nc2ccccc2n1CCc1nc2c3ccccc3nc(SCC(=O)Nc3cccc(C(F)(F)F)c3)n2n1	none
CCCCN1C(=O)c2[nH]nc(-c3ccccc3O)c2C1c1ccc(OCc2ccccc2)cc1 (centres undefined)	Pf Dd2 growth 1.4µM
COc1ccc(C2Cn3cnc(C(=O)N4CCC(C(=O)Nc5cccc(F)c5)CC4)c3CO2)cc1 (centres undefined)	none
Cc1cnc(C(=O)N2CCC(N3C(=O)C4(CCCC4)C3c3scnc3C)CC2)cn1 (centres undefined)	none
Cc1ccn2c(C(=O)N[C@H](Cc3ccccn3)C3CC(O)C3)nnc2n1 (some centres undefined)	none
O=C(N[C@H]1CO[C@H]2[C@@H]1OC[C@H]2OCc1ccccc1)c1ccc(C(F)(F)F)cc1	none
c1ccc(CCCN2CC[C@H](c3nc4ccccc4[nH]3)C2)cc1	none
COc1cc(OC)c(C2C=C(c3ccc(C)cc3)Nc3c(C(=O)Nc4ccccc4)cnn32)cc1OC (centres undefined)	Pf Dd2 growth 10µM
C=CCNC(=O)C[C@@H]1CCN(C(=O)C2CC2)C[C@@H]1CC	none
COc1ncc(C(=O)NCc2cccnc2N2CCN(C(C)=O)CC2)cn1	none
COc1cccc([S+](=O)([O-])N2CCn3c(nnc3-c3ccc(Cl)cc3)C2)c1	none
Cc1noc([C@H]2CCN(S(=O)(=O)c3ccc4c(c3)CCC4)C[C@H]2NC(=O)C2CC2)n1	none
CC(C)(C)OC(=O)N1CCC(c2c(C(=O)N3CCN(c4ncccn4)CC3)cnn2-c2cccc(F)c2)CC1	none
Cc1noc(C2CCCCCN2C(=O)COc2ccc(F)cc2)n1 (centres undefined)	none
O=C(NCc1cccc(F)c1)c1cnc2n1CCN(CCc1ccccc1)CC2	none
CCCNC(=O)c1c(NC(=O)c2ccc(C)cc2)sc2c1CCCCC2	none
Cc1cn(CCn2ccnc2-c2cccc(C(C)N(C)C)c2)nn1 (centres undefined)	none
Cc1ccccc1Cn1cc(-c2ccncc2)cc1C(=O)N1CCCC(C)C1 (centres undefined)	Pf Dd2 growth 10µM
COc1cc(-c2cc(C)c3c(OC)ccc(OC)c3n2)cc2c1OCCNC2	Pf Dd2 growth 11.2µM
COc1ccc(CN2CCC3(CC2)CC(C)=NO3)cc1	none
COC(=O)c1cc2sc(C)cc2n1Cc1cccc(OC)c1	Pf Dd2 growth 10µM
Cc1ccc(CN2CCCc3nc(C)nc(-c4ccc(O)cc4)c3C2)cc1	Pf Dd2 growth 2.82µM
COCCNC(=O)[C@@H]1C[C@@H](O)CN1C1CCN(C(=O)COc2cccc(C)c2)CC1	none
COc1ccc(F)c(CN2CCCC(O)(CN3CCCCC3)C2=O)c1 (centres undefined)	none
O=C1Nc2ccccc2CC12CCN(Cc1cccnc1)CC2	none
COc1ccccc1CCC(=O)N[C@@H]1CN(c2ncccn2)C[C@H]1CN(C)C	none
C[C@@H]1CN(C(=O)c2cnn(C)c2)CC[C@@]1(O)C1CCOCC1	none
O=C(O)c1cccc(C2CCCN(C(=O)CCCn3ccnc3)C2)c1 (centres undefined)	none
O=c1[nH]c(N2CCOCC2)nc2c1CCN(S(=O)(=O)c1ccc3c(c1)CCC3)CC2	none
CCn1nccc1C(=O)N1C[C@@H](Oc2ccccc2)C[C@@H]1C(=O)NC	none
COc1ccc(-c2nc(C(C)C)nc3c2CCN(C(C)=O)CC3)cc1	none
c1cc(CN2CCn3c(nnc3C3CCCNC3)C2)cs1 (centres undefined)	none
CN1CC2(CCN(C(=O)C3CC3)CC2)CC1C(=O)N1CCOCC1 (centres undefined)	none
O=C(c1cccc(F)c1)N1C[C@@H](CO)[C@H](c2nc(C3CC3)no2)C1	none
